# Measurements from PubChem BioAssay.
# Records with an inconclusive call do not appear. Activity calls are given as the source filed them.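 The calls were made as follows, unless noted: active = percent response above a set limit, the screen-wide mean plus 3 SD (cut at about 130% in these data); inactive = the rest.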
# Key:
# [1] = rapamycin-like changes in RPL19A-GFP expression – cell-based, S. cerevisiae, multiplex flow cytometry, primary screen (AID 1862; in the data active = percent of DMSO control GFP below about 86%;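 also: lower values mimic rapamycin by blocking the RPL19A rise seen in DMSO cells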); details: S. cerevisiae RPL19A-GFP strain, flow cytometry fluorescence, 3 h; at 10 µM; stronger effect = lower value
# [2] = TOR pathway GLN3 branch reporter MEP2-GFP changes – S. cerevisiae, multiplex flow cytometry, primary screen (AID 1867;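 active = GFP response, as percent of the DMSO control, above the screen-wide mean plus 3 SD, about 139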;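 also: median GFP channel fluorescence of barcode-gated MEP2-GFP cells measured by flow cytometry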); details: S. cerevisiae MEP2-GFP strain, 3 h, at 10 µM, stronger effect = higher value, 100% means same as DMSO wells
# [3] = TOR pathway RTG branch CIT2 reporter changes – S. cerevisiae, GFP fusion, multiplex flow cytometry, primary screen (AID 1870);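 also: barcoded CIT2-GFP strain pooled with four other GFP strains with rapamycin as positive control; median GFP fluorescence per well over plate mean of DMSO wells so 100% = DMSO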; details: S. cerevisiae CIT2-GFP expression, 3 h, at 10 µM, stronger effect = higher value
# [4] = TOR pathway LAP4-GFP level changes – S. cerevisiae, multiplex flow cytometry, primary screen (AID 1873;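 active = GFP signal, as percent of the solvent control, above the screen mean plus 3 SD, about 149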); details: S. cerevisiae LAP4-GFP expression, 3 h, at 10 µM, stronger effect = higher value
# [5] = yeast AGP1-GFP level changes, GLN3 branch – cell-based, multiplex flow cytometry, S. cerevisiae, primary screen (AID 1887;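 active = GFP signal above the screen-wide mean plus 3 SD, that is over about 124.5% of the solvent control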;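 also: AGP1-GFP fusion strain of S. cerevisiae within a five-strain barcoded multiplex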); details: 3 h, at 10 µM, stronger effect = higher value
# [6] = hit retest on RPL19A-GFP reporter strain – cell-based, S. cerevisiae, flow cytometry, cherry picks, mother/daughter gates, confirmation (AID 2270;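 active = GFP response below 50% of the DMSO control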); details: 3 h, at 10 µM, stronger effect = lower value, 100 = same GFP as DMSO wells
# [7] = yeast TOR pathway reporter LAP4-GFP change – cell-based, cherry picks, flow cytometry, mother/daughter gates, confirmation (AID 2271;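 active = GFP response above 150% of the DMSO control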;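 also: ratio of sample to DMSO plate mean so 100% equals DMSO level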); details: S. cerevisiae LAP4-GFP strain, 3 h, at 10 µM, stronger effect = higher value, 100 means same as DMSO control
# [8] = TOR pathway reporter MEP2-GFP, retest of hits – S. cerevisiae, flow cytometry GFP, cherry picks, confirmation (AID 2272;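 active = GFP response above 150% of the DMSO control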;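 also: ratio of well signal to plate DMSO mean so 100% equals DMSO level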); details: S. cerevisiae MEP2-GFP strain, 3 h, at 10 µM, stronger effect = higher value
# [9] = TOR pathway CIT2 reporter hit retest – S. cerevisiae, GFP fusion, cherry picks, mother/daughter gates, confirmation (AID 2274;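 active = GFP response above 150% of the DMSO level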); details: S. cerevisiae CIT2-GFP strain, flow cytometry, 3 h, at 10 µM, stronger effect = higher value
# [10] = reduced mouse 2C T cell binding to pMHC/ICAM-1 vesicles – MLPCN validation set, flow cytometry, LFA-1/ICAM-1 modulator project, pilot screen (AID 2523;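 active = response below a set limit, under 55% cells CD8-positive and vesicle-bound, and CD8 cells' 90th-percentile brightness under 279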;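 as to vesicle binding response: mean PE anti-B7-1 fluorescence of CD8+ cells relative to row control; 100% = QL9-loaded vesicles with DMSO vehicle in the same plate row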); details: 2C mouse CD8+ T cells, at 7 µM, stronger effect = lower value; double positive events: measured here: CD8+/vesicle+ event percentage
# [11] = biological target: Integrin beta-1 (Homo sapiens) + Integrin alpha-4 (Homo sapiens) (UniProt P13612+P05556); assay: alpha4beta1 integrin LIBS antibody binding reduction – U937 cells, HUTS-21 mAb, flow cytometry, validation set, VLA-4 allosteric modulator project, pilot screen (AID 2674;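 active = inhibition above 50%, about 3 SD of the validation set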;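 also: antibody binding induced by the VLA-4 ligand LDV present at three times its Kd; 0% = LDV ligand with antibody and no compound and 100% = antibody without LDV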); details: HUTS-21 LIBS mAb binding, at 6.7 µM, stronger effect = higher value, binding induced by LDV ligand
# Integrin beta-1 (Homo sapiens) + Integrin alpha-4 (Homo sapiens), sequence (P05556 whole entry, looked up): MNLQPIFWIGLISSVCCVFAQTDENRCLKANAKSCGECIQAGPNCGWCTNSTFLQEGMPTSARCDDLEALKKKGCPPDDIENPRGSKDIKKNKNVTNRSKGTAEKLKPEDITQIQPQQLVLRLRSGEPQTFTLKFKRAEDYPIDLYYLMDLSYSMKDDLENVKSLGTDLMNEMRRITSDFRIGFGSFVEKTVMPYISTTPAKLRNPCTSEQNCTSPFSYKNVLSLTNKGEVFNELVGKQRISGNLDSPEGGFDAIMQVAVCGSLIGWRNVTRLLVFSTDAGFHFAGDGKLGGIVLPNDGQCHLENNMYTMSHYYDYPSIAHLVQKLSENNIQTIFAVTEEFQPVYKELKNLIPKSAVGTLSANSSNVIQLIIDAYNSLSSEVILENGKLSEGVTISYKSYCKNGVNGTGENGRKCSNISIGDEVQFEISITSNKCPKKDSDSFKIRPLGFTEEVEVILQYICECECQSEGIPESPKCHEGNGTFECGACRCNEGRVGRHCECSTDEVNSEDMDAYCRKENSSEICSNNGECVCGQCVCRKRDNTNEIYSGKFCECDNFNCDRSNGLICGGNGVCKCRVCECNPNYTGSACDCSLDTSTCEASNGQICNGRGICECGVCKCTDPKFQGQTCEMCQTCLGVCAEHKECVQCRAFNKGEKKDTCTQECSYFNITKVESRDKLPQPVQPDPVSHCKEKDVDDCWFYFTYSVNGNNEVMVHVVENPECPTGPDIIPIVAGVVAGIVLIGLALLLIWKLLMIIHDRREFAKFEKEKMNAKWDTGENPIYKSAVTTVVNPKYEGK
# Integrin beta-1 (Homo sapiens) + Integrin alpha-4 (Homo sapiens), sequence (P13612 whole entry, looked up): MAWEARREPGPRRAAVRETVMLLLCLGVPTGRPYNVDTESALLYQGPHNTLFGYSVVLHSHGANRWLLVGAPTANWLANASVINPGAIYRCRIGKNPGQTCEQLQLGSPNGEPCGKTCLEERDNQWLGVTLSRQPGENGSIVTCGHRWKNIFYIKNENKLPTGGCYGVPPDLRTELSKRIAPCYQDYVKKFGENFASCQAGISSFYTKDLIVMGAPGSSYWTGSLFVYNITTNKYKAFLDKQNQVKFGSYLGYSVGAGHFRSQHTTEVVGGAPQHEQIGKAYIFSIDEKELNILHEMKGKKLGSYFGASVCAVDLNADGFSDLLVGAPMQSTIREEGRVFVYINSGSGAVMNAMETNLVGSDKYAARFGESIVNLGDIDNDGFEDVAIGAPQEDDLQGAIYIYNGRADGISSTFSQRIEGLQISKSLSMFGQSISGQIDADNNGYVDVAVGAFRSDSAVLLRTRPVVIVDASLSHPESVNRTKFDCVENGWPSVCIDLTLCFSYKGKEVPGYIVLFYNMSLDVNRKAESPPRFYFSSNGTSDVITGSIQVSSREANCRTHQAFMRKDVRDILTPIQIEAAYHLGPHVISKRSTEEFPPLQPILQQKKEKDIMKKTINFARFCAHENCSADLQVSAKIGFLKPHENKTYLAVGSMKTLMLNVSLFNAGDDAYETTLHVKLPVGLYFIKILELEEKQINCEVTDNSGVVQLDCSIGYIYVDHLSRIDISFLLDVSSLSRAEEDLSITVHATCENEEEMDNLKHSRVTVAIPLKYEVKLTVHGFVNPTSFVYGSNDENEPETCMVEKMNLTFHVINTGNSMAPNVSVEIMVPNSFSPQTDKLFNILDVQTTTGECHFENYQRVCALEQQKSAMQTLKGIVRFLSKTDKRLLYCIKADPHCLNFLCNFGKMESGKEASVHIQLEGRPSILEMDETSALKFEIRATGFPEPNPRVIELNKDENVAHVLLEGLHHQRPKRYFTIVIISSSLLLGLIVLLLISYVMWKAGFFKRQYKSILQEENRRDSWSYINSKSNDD
# [12] = calorie-restriction mimetic ROS inhibitors, yeast – validation compound set, pilot screen (AID 2706;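 active = superoxide response below 65% of plate, a cut near 3 SD across the whole screen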;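 also: yeast exposed to compound for one week at 30 degrees C before staining; 100% = mean of all compound wells on the same plate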); details: S. cerevisiae aging, superoxide DHE fluorescence; at 10 µM; stronger effect = lower value
# [13] = biological target: Beta-adrenergic receptor kinase 1 (Homo sapiens) (UniProt P25098); assay: GRK2 binders displacing RNA aptamer, biochemical, validation, human GRK2, bead flow cytometry (AID 488806;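 active = aptamer binding inhibition above 30%, about 3 SD of noise from non-fluorescent compounds; inactive = inhibition at or below 30%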); details: bead-bound GRK2, FAM-aptamer displacement, at 10 µM, stronger effect = higher value
# Beta-adrenergic receptor kinase 1 (Homo sapiens), sequence (P25098 whole entry, looked up): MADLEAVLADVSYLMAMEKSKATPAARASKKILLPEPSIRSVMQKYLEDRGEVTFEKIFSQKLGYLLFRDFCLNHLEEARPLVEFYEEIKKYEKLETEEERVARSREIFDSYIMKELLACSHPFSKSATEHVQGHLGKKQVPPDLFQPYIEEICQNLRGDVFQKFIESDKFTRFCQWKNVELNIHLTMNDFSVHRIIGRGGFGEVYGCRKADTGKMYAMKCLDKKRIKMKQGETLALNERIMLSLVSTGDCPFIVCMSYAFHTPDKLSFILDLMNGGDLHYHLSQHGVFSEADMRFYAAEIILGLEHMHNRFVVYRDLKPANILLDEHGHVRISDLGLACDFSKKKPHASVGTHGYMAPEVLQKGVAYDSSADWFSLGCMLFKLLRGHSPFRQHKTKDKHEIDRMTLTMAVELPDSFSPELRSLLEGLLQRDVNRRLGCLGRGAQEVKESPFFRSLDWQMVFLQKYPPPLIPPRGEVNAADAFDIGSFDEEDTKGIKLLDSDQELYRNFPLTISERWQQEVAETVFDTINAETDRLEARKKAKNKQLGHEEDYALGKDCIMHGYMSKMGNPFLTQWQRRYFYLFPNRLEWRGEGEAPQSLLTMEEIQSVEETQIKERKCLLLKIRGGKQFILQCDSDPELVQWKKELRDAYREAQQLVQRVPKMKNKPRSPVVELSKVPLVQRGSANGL
# [14] = biological target: Beta-2 adrenergic receptor (Homo sapiens) (UniProt P07550); assay: agonist-induced loss of surface beta2AR – cell-based, FAP fluorogen, flow cytometry, validation set, pilot screen (AID 504459;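 active = percent response above 42, roughly 3 SD of non-fluorescent test compounds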;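 also: agonist-driven loss of surface beta2AR via internalization measured by FAP dye flow cytometry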); details: Am2.2-beta2AR cells, at 10 µM, stronger effect = higher value
# Beta-2 adrenergic receptor (Homo sapiens), sequence (P07550 whole entry, looked up): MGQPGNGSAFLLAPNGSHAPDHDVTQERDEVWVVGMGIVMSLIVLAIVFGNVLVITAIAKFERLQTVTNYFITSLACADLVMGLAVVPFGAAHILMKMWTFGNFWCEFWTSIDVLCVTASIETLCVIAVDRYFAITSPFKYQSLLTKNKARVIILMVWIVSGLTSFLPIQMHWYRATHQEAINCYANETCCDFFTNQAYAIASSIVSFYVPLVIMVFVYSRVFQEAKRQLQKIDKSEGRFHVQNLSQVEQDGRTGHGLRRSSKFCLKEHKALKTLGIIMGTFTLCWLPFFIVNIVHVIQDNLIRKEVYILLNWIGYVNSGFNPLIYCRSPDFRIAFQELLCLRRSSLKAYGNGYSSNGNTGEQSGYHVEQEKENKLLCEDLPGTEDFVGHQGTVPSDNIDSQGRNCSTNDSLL
# [15] = biological target: AP-2 complex subunit beta (Homo sapiens) (UniProt P63010); assay: beta-arrestin/AP2 interaction blockers – biochemical, validation set, GST-AP2 beads, flow cytometry, pilot screen (AID 504541;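 active = inhibition above 54%, about 3 SD of non-fluorescent compounds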;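 also: AP2 carries R879A mutation and is captured from E. coli lysate; bead-bound FITC arrestin peptide fluorescence measuring arrestin peptide binding to AP2; 0% = DMSO wells and 100% = excess unlabeled arrestin peptide control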); details: FITC arrestin peptide, at 10 µM, stronger effect = higher value, AP2 beta2 appendage fragment, R879A mutant
# AP-2 complex subunit beta (Homo sapiens), sequence (P63010 whole entry, looked up, the tested form may be a part, one chain of several): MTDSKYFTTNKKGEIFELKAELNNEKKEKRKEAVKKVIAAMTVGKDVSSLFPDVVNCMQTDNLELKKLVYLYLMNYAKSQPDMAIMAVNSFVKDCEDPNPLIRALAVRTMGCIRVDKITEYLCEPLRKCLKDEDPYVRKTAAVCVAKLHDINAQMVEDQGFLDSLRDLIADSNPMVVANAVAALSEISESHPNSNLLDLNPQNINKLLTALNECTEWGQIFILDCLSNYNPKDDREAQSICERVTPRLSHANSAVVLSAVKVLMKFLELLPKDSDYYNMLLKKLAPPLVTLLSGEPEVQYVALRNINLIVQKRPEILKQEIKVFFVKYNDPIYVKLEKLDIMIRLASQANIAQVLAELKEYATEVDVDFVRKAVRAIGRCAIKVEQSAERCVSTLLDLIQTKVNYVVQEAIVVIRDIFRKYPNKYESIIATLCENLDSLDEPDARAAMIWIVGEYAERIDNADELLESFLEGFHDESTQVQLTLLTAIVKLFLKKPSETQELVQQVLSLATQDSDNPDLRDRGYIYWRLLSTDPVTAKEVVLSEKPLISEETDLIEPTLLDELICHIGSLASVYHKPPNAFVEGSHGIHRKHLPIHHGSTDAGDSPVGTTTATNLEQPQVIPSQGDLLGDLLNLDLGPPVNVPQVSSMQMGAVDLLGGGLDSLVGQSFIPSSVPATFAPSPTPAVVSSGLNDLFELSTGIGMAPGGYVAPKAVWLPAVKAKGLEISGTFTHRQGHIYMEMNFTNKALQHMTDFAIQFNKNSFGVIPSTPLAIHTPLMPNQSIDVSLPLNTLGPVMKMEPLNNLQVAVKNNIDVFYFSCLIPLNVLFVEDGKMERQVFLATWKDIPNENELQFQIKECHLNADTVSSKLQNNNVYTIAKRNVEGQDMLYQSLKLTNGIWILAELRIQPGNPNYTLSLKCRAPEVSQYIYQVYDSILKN
# [16] = cytosolic pH regulators acting via V-ATPase – S. cerevisiae, pHLuorin, HTS validation (AID 504600; in the data active = response above about 15%;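 also: plate controls were DMSO for no effect and reference compound for full effect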); details: V-ATPase proton transport, at 10 µM, stronger effect = higher value
# [17] = tested on: anti-desmoglein-3 scFv antibody binding to human DSG3; assay: blockers of pathogenic pemphigus antibody–desmoglein-3 binding – biochemical, validation compound set, bead-based, flow cytometry, pilot screen (AID 588368;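 active = binding below the plate cutoff, the plate median minus 3 SD, with a reading above zero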;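 also: signal is the median channel fluorescence of bead-bound GFP antibody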); details: Protein G beads, DSG3-Fc, scFv-GFP binding, at 10 µM, stronger effect = lower value
# [18] = Nile Red efflux blockade in pump-expressing yeast – validation compound set, multiplex, phenotypic, pilot screen (AID 588506;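 active = efflux inhibition above 0.42, the validation set average plus 4 SD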;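 also: Nile Red retained in cells so higher fluorescence means more efflux inhibition; 0 = negative control wells and 1 = enniatin B 25 µM full block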); details: S. cerevisiae pump-expressing triplex, Nile Red efflux flow cytometry; at 10 µM; stronger effect = higher value; the pumps come from Candida albicans
# [19] = biological target: ATP-binding cassette sub-family B member 6 (Homo sapiens) (UniProt Q9NP58); assay: blockers of ABCB6-driven porphyrin uptake – K562-ABCB6 cells, flow cytometry, validation set, pilot screen (AID 588550;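 active = inhibition above the screen-wide mean plus 3 SD, about 51%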;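 also: 0% = DMSO wells and 100% = benzethonium chloride 70 µM positive control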); details: K562-ABCB6 porphyrin accumulation, 1 h, at 10 µM, stronger effect = higher value
# ATP-binding cassette sub-family B member 6 (Homo sapiens), sequence (Q9NP58 whole entry, looked up): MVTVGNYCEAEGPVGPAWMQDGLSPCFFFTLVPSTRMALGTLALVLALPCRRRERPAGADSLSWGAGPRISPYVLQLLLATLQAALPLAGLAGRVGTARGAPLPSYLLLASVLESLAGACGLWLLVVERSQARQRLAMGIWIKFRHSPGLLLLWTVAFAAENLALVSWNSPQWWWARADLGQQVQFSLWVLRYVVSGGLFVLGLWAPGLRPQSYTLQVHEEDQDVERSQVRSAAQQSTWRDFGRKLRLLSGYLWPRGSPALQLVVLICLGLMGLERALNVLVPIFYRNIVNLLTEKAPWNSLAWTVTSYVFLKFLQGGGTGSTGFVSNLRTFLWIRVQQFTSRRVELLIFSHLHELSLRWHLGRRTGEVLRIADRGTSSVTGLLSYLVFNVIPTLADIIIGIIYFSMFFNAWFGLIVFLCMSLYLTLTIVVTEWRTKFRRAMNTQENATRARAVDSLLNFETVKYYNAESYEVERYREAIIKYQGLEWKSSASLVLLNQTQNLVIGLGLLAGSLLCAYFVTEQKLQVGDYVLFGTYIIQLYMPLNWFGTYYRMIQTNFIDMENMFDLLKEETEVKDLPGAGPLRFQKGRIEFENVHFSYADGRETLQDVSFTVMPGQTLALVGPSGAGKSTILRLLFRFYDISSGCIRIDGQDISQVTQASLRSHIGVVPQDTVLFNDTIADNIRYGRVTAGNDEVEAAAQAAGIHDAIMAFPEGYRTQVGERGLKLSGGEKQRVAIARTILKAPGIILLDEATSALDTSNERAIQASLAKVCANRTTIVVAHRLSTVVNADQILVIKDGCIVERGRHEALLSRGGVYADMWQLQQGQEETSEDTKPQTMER
# [20] = AML differentiation inducers, ER-HoxA9 marrow cells – cell-based, GFP/MAC1 double positive, flow cytometry, validation set, primary screen (AID 588685;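 active = differentiation response of at least 50%, scaled between solvent and reference control, from cells with both markers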;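 also: compound exposure lasts four days before antibody staining and flow analysis; 0% = DMSO wells and 100% = 5 µM fulvestrant positive control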); details: stronger effect = higher value, normalized: vehicle 0, fulvestrant 100
# [21] = measured here: daughter cell gate
# [22] = measured here: mother cell gate
# [23] = measured here: daughter cell gate response
# [24] = measured here: mother cell gate response
smiles,measurement,setting,value
CC(C)CC(=O)Nc1ccc2oc(-c3ccncc3)nc2c1,percent of DMSO control GFP,[1],92.2% (inactive)
same,GFP response vs DMSO,[2],144% (active)
same,percent response of DMSO control,[3],103% (inactive)
same,GFP response vs DMSO,[4],82.5% (inactive)
same,"GFP response, % of DMSO",[5],83.8% (inactive)
same,GFP response vs DMSO,[6],103% (inactive)
same,GFP response vs DMSO,[6]; [21],99.8%
same,GFP response vs DMSO,[6]; [22],104%
same,GFP response relative to DMSO,[7],98.7% (inactive)
same,GFP response relative to DMSO,[7]; [23],98.7%
same,GFP response relative to DMSO,[7]; [24],101%
same,GFP response vs DMSO,[8],97.8% (inactive)
same,"GFP response, % of DMSO",[9],108% (inactive)
same,"GFP response, % of DMSO",[9]; [21],99.7%
same,"GFP response, % of DMSO",[9]; [22],107%
same,double positive events,[10],71.3%
same,vesicle binding response,[10],292% (inactive)
same,inhibition,[11],10.3% (inactive)
same,superoxide response (% of plate),[12],102% (inactive)
same,aptamer binding inhibition,[13],5% (inactive)
same,response,[14],-11.1% (inactive)
same,inhibition,[15],-5.82% (inactive)
same,response,[16],-0.11% (inactive)
same,binding (% of control),[17],105% (inactive)
same,efflux inhibition (fraction of control),[18],-0.02 (inactive)
same,inhibition,[19],11% (inactive)
same,differentiation response,[20],-2.46% (inactive)
Nc1[nH]c(=O)ncc1F,percent of DMSO control GFP,[1],84.2% (active)
same,GFP response vs DMSO,[2],107% (inactive)
same,percent response of DMSO control,[3],87.1% (inactive)
same,GFP response vs DMSO,[4],113% (inactive)
same,"GFP response, % of DMSO",[5],80.8% (inactive)
same,GFP response vs DMSO,[6],74.7% (inactive)
same,GFP response vs DMSO,[6]; [21],70.4%
same,GFP response vs DMSO,[6]; [22],78.1%
same,GFP response relative to DMSO,[7],107% (inactive)
same,GFP response relative to DMSO,[7]; [23],95%
same,GFP response relative to DMSO,[7]; [24],111%
same,GFP response vs DMSO,[8],106% (inactive)
same,"GFP response, % of DMSO",[9],80.6% (inactive)
same,"GFP response, % of DMSO",[9]; [21],79.7%
same,"GFP response, % of DMSO",[9]; [22],81.6%
same,double positive events,[10],61.3%
same,vesicle binding response,[10],142% (inactive)
same,inhibition,[11],10% (inactive)
same,superoxide response (% of plate),[12],67.3% (inactive)
same,aptamer binding inhibition,[13],0% (inactive)
same,inhibition,[15],27% (inactive)
same,response,[16],-5.4% (inactive)
same,binding (% of control),[17],108% (inactive)
same,efflux inhibition (fraction of control),[18],0.33 (inactive)
same,inhibition,[19],1% (inactive)
same,differentiation response,[20],7.87% (inactive)
CC(=O)c1ccc(CCCCCCCCCC(=O)O)s1,percent of DMSO control GFP,[1],98.6% (inactive)
same,GFP response vs DMSO,[2],97.4% (inactive)
same,percent response of DMSO control,[3],66.4% (inactive)
same,GFP response vs DMSO,[4],174% (active)
same,"GFP response, % of DMSO",[5],86.2% (inactive)
same,GFP response vs DMSO,[6],99% (inactive)
same,GFP response vs DMSO,[6]; [21],96.7%
same,GFP response vs DMSO,[6]; [22],98.5%
same,GFP response relative to DMSO,[7],108% (inactive)
same,GFP response relative to DMSO,[7]; [23],111%
same,GFP response relative to DMSO,[7]; [24],113%
same,GFP response vs DMSO,[8],100% (inactive)
same,"GFP response, % of DMSO",[9],99.1% (inactive)
same,"GFP response, % of DMSO",[9]; [21],93.2%
same,"GFP response, % of DMSO",[9]; [22],101%
same,double positive events,[10],60%
same,vesicle binding response,[10],207% (inactive)
same,inhibition,[11],13.2% (inactive)
same,superoxide response (% of plate),[12],117% (inactive)
same,aptamer binding inhibition,[13],-5% (inactive)
same,response,[14],23.9% (inactive)
same,inhibition,[15],26.2% (inactive)
same,response,[16],-3% (inactive)
same,binding (% of control),[17],99.3% (inactive)
same,efflux inhibition (fraction of control),[18],0.01 (inactive)
same,inhibition,[19],-2% (inactive)
same,differentiation response,[20],66.4% (active)
Cc1ccc2[nH]c3c(c2c1)CCNC3=O,percent of DMSO control GFP,[1],99.1% (inactive)
same,GFP response vs DMSO,[2],95.9% (inactive)
same,percent response of DMSO control,[3],104% (inactive)
same,GFP response vs DMSO,[4],91.3% (inactive)
same,"GFP response, % of DMSO",[5],98.7% (inactive)
same,GFP response vs DMSO,[6],101% (inactive)
same,GFP response vs DMSO,[6]; [21],100%
same,GFP response vs DMSO,[6]; [22],103%
same,GFP response relative to DMSO,[7],91.4% (inactive)
same,GFP response relative to DMSO,[7]; [23],92.5%
same,GFP response relative to DMSO,[7]; [24],94.2%
same,GFP response vs DMSO,[8],100% (inactive)
same,"GFP response, % of DMSO",[9],111% (inactive)
same,"GFP response, % of DMSO",[9]; [21],106%
same,"GFP response, % of DMSO",[9]; [22],114%
same,double positive events,[10],57.6%
same,vesicle binding response,[10],187% (inactive)
same,inhibition,[11],7.22% (inactive)
same,superoxide response (% of plate),[12],95% (inactive)
same,aptamer binding inhibition,[13],-2% (inactive)
same,inhibition,[15],-5.6% (inactive)
same,response,[16],-10.4% (inactive)
same,binding (% of control),[17],100% (inactive)
same,efflux inhibition (fraction of control),[18],-0.2 (inactive)
same,inhibition,[19],7% (inactive)
same,differentiation response,[20],-6.66% (inactive)
